Data as given in ChEMBL document CHEMBL1157539, “Thousands of chemical starting points for antimalarial lead identification” (Nature, 2010).

Tests used:
Assay type in all cases: functional
Plasmodium falciparum [1] = test: GSK_TCMDC: Inhibition of Plasmodium falciparum 3D7 in whole red blood cells, using parasite LDH activity as an index of growth. Test compounds present at 2uM
Plasmodium falciparum [2] = test: GSK_TCMDC: Inhibition of Plasmodium falciparum Dd2 in whole red blood cells, using parasite LDH activity as an index of growth. Test compounds present at 2uM
HepG2 = test: GSK_TCMDC: Percent inhibition of human HepG2 cell line. Test compounds present at 10uM.

| Structure (SMILES) | Inhibition (Plasmodium falciparum [1]) [%] | Inhibition (Plasmodium falciparum [2]) [%] | Inhibition (HepG2) [%] |
| --- | --- | --- | --- |
| Br.COc1ccc(CCCON2C(=N)N=C(N)NC2(C)C)cc1 | 95 | 94 | 61 |
| CC1CCc2c(C(=O)Nc3c(F)cc(F)cc3Br)csc2C1 (stereo not given) | 96 | 59 | 0 |
| O=C(Nc1ccc(Cl)c(Cl)c1)Nc1ccc2nccc(N3CCN(Cc4ccccc4)CC3)c2c1 | 100 | 100 | 31 |
| Oc1cc(NCc2ccccc2NCc2ccc(Cl)c(Cl)c2)nc2ccccc12 | 93 | 98 | 10 |
| COC(=O)c1cccc(CN(CCC(O)(C(F)(F)F)C(F)(F)F)C(=O)CC2CCCC2)c1 | 98 | 53 | 0 |
| Br.CCCC1N=C(N)N=C(N)N1c1ccc(C)cc1 (stereo not given) | 94 | 2 | 1 |
| O=C(O)C(F)(F)F.O=S(=O)(NCCN1CCCC1)c1ccc(-c2ccc(CNCc3ccsc3)cc2)cc1 | 95 | 36 | 44 |
| O=C(Nc1ccc2[nH]c(-c3ccccc3)nc2c1)c1cc(-c2ccc3c(c2)OCCO3)n[nH]1.O=C(O)C(F)(F)F | 100 | 75 | 58 |
| Cc1cc2c3c(N)nc(N)nc3ccc2n1C(C)C | 93 | 0 | 70 |
| Cc1[nH]c(C)c(-c2ccc(OCCCc3ccccn3)cc2)c(=O)c1Br.Cl | 98 | 97 | 0 |
